Activity calls are given as the source filed them.
Tests used:
[1] = E. coli DRC41 culture turbidity changes, primary screen, E. coli filamentation inducer project, strain DRC41, OD650, 48 h (AID 1152);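 further: E. coli MC1000 strain DRC41 lacking acrAB efflux pump and sulA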; settings: E. coli DRC41 (acrAB sulA), higher = more signal, called active from +8 up or from −8 down
[2] = small-molecule binders of probe aLefty1, primary screen, biochemical, small-molecule microarray, 635/667 nm fluorescence (AID 1153); settings: higher = more signal;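 further: score merges spot fluorescence with signal-to-noise ratio from the scanned slide images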
[3] = PSAC antagonists in infected red cells, primary screen, cell-based, P. falciparum Indochina, OD700, 1 h (AID 1154); settings: P. falciparum Indochina infected RBC osmotic lysis, higher = more signal, called active from +8 up or from −8 down
[4] = PSAC antagonists in infected red cells, primary screen, cell-based, P. falciparum Indochina, OD700, 2 h (AID 1155);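 further: lysis reports solute entry through the parasite surface anion channel PSAC; channel blockers reduce lysis of infected cells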; settings: P. falciparum Indochina infected erythrocytes, osmotic lysis OD700; higher = more signal, called active from +8 up or from −8 down
[5] = osmotic lysis modulators in infected erythrocytes, primary screen, PSAC antagonist project, cell-based, P. falciparum Indochina, OD700, 3 h (AID 1156); settings: higher = more signal, called active from +8 up or from −8 down
[6] = PSAC antagonists in infected red cells, primary screen, cell-based, P. falciparum Indochina, OD700, 18 h (AID 1157); settings: P. falciparum Indochina infected erythrocytes, osmotic lysis OD700, 18 h; higher = more signal, called active from +8 up or from −8 down
[7] = modulators of S6 phosphorylation in cells, primary screen, cell-based, A549, cytoblot, luminescence, serum-stimulated (AID 1158); settings: A549 phospho-S6 cytoblot, 5 h, higher = more signal;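 further: serum-stimulated A549 lung adenocarcinoma cells; signal is phosphorylated S6 detected by cytoblot immunostaining with HRP secondary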
[8] = target: NADPH oxidase 2 (Homo sapiens) (UniProt P04839); test: NOX2-dependent H2O2 signal modulators, primary screen, NOX inhibitor project, cell-based, HEK293-NOX2, PMA-stimulated, Amplex Red fluorescence (AID 1159); settings: 45 min, higher = more signal, called active from +8 up or from −8 down; further: test concentration not given here
[9] = target: NADPH oxidase 4 (Homo sapiens) (UniProt Q9NPH5); test: NOX4-dependent H2O2 signal modulators, primary screen, NOX inhibitor project, cell-based, HEK293-NOX4, tetracycline-induced, Amplex Red fluorescence (AID 1160); settings: 45 min, higher = more signal, called active from +8 up or from −8 down
[10] = target: NADPH oxidase 5 (Homo sapiens) (UniProt Q96PH1); test: NOX5-dependent H2O2 signal modulators, primary screen, NOX inhibitor project, cell-based, HEK293-NOX5, Amplex Red fluorescence (AID 1161); settings: HEK293-NOX5, ionomycin, 45 min, higher = more signal
Sequence of NADPH oxidase 5 (Homo sapiens) (Q96PH1 whole entry, looked up): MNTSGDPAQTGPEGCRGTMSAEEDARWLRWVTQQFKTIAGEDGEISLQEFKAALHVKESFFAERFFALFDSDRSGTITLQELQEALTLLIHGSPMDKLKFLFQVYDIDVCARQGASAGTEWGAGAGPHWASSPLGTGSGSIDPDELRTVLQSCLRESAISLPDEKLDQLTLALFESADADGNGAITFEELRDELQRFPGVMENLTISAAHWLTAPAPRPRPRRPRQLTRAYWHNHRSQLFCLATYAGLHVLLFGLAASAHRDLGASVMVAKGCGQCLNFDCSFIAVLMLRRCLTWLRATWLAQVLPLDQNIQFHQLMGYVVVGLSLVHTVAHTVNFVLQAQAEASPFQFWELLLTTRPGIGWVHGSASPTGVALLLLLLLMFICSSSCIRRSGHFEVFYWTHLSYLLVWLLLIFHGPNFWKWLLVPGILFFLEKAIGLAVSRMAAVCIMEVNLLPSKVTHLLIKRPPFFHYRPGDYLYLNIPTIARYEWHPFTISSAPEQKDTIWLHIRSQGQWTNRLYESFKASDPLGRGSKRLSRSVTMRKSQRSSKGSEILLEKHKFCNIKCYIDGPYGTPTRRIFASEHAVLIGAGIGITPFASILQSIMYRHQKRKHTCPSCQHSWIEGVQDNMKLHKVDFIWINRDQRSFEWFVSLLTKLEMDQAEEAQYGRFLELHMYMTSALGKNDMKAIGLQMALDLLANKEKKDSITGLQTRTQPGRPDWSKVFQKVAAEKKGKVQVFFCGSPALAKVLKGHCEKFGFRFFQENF

Sequence of NADPH oxidase 4 (Homo sapiens) (Q9NPH5 whole entry, looked up): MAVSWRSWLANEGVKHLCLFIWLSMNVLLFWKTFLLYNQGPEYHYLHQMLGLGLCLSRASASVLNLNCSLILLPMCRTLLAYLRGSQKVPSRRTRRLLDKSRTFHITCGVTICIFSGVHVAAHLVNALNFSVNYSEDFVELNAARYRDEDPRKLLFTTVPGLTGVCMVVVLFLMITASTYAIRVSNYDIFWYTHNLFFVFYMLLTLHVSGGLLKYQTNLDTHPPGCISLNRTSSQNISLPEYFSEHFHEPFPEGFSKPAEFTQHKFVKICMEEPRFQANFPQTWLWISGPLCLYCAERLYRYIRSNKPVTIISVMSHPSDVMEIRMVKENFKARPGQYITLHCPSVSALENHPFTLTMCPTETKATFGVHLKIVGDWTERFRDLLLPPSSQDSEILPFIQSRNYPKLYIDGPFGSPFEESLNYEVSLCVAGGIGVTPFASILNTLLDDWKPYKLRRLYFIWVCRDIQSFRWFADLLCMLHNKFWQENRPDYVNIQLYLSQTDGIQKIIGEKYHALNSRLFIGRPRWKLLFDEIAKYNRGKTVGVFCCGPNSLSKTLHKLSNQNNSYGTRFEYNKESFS
Sequence of NADPH oxidase 2 (Homo sapiens) (P04839 whole entry, looked up): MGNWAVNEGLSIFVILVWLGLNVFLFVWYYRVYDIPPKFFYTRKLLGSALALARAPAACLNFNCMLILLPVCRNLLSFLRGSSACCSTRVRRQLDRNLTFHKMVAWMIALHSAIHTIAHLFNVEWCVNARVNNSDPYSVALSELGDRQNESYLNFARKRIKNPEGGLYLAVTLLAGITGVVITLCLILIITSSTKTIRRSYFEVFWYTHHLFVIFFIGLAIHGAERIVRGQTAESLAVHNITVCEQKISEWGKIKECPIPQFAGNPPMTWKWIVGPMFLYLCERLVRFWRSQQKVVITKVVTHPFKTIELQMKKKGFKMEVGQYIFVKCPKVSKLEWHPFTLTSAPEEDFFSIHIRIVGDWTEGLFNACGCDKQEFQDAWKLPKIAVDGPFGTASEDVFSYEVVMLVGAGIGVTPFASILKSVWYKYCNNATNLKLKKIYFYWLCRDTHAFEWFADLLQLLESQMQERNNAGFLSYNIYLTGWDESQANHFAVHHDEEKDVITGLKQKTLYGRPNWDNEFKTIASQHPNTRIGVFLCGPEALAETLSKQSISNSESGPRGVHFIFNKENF

| SMILES | z-score [1] | composite z-score [2] | z-score [3] | z-score [4] | z-score [5] | z-score [6] | z-score [7] | z-score [8] | z-score [9] | z-score [10] |
| --- | --- | --- | --- | --- | --- | --- | --- | --- | --- | --- |
| CC(C)N1CC=CC23O[C@@H]4/C=C\CCCOC(=O)C4[C@H]2C(=O)N(CCO)[C@@H]3C1=O (stereo not given in full) | 3.41 (inactive) | -0.0518 | 2.92 (inactive) | 0.236 (inactive) | 0.716 (inactive) | -0.806 (inactive) | 0.54 | 1.23 (inactive) | 0.375 (inactive) | 1.84 |
| [N-]=[N+]=NCc1ccccc1C[C@]1(C(=O)N2CCCCC2)N=C(c2ccc(OCCCO)cc2)O[C@H]1c1ccccc1CN=[N+]=[N-] | -0.481 (inactive) | 0.42 | 16.1 (active) | 3.02 (inactive) | 2.16 (inactive) | 1.16 (inactive) | -0.574 | 0.545 (inactive) | -0.692 (inactive) | -0.824 |
| COc1cccc([C@H]2N[C@H](C(=O)O)CC[C@@H]2C)c1 | 0.669 (inactive) | -0.23 | 1.09 (inactive) | 0.0208 (inactive) | 0.269 (inactive) | -1.06 (inactive) | 3.05 | 0.0263 (inactive) | -0.557 (inactive) | 0.125 |
| CCCC=C(CCC)[C@@H](NS(=O)(=O)c1ccc(-c2ccccc2)cc1)c1ccc(C(=O)OC)cc1 | -2.25 (inactive) | -0.202 | 0.757 (inactive) | -0.515 (inactive) | 0.248 (inactive) | -1.71 (inactive) | 2.45 | -4.5 (inactive) | -4.82 (inactive) | -2.09 |
| C[C@H]1C2[C@H](Cc3ccccc3)NC(=O)[C@]23C(=O)N[C@H](Cc2ccccc2)C(=O)N[C@@H](Cc2ccccc2)C(=O)NC/C=C\C/C=C/C3[C@@H]2O[C@]12C (stereo not given in full) | 0.839 (inactive) | 0.305 | 3.27 (inactive) | 0.358 (inactive) | -0.0925 (inactive) | 0.0094 (inactive) | 0.654 | 0.453 (inactive) | 1.1 (inactive) | 1.26 |
| COCCOC(=O)N1C(=O)[C@@]2(c3cc(C#CC4(O)CCCCCC4)ccc31)[C@H](C(=O)N1CCCCCCC1)[C@H]1C(=O)O[C@H](c3ccccc3)[C@H](c3ccccc3)N1[C@@H]2c1ccc(O)cc1 | 1.13 (inactive) | 2.25 | 0.908 (inactive) | 0.128 (inactive) | -0.373 (inactive) | -0.763 (inactive) | 1.49 | 1.5 (inactive) | 0.372 (inactive) | 2.35 |
| CN1C(=O)C2C=CC(C(O)c3ccc(N(C)C)cc3)N(Nc3ccc([N+](=O)[O-])cc3[N+](=O)[O-])C2C1=O (stereo not given) | -0.692 (inactive) | 0.719 | 2.33 (inactive) | 1.27 (inactive) | -0.169 (inactive) | 1.05 (inactive) | -0.444 | -0.742 (inactive) | -1.39 (inactive) | -0.0769 |
| CCCNC(=O)[C@@H]1c2ccccc2C(=O)N(C2CCCCC2)[C@H]1c1ccc(CO)cc1 | -0.401 (inactive) | 0.14 | 11 (active) | 0.867 (inactive) | 1.06 (inactive) | 0.72 (inactive) | -0.326 | 0.747 (inactive) | -0.201 (inactive) | -1.24 |
| C=CCC(OC(C)=O)[C@@H]1[C@@H](N(Cc2cccc3ccccc23)C(=O)Cc2ccc(F)cc2)c2cc(OCCCO)ccc2N1C(=O)Cc1ccc2ccccc2c1 (stereo not given in full) | 0.576 (inactive) | -0.0162 | 1.71 (inactive) | 0.605 (inactive) | -0.0952 (inactive) | 0.434 (inactive) | 0.163 | -0.606 (inactive) | 0.626 (inactive) | 0.765 |
| C=CCN1C(=O)[C@]2(O[C@H](CCn3cc(CCO)nn3)[C@@H]([Si](C)(C)c3ccc(OC)cc3)[C@@H]2C)c2cc(NC(=O)c3ccc(OC)cc3)ccc21 | 1.24 (inactive) | 0.13 | 11.3 (active) | -0.0473 (inactive) | 0.715 (inactive) | -1.36 (inactive) | 0.173 | 0.891 (inactive) | 1.28 (inactive) | 0.385 |
| COc1ccc(-c2ccccc2[C@@H]2N[C@H](C(=O)O)CC[C@H]2C)cc1 | 0.522 (inactive) | -0.147 | 0.908 (inactive) | 0.443 (inactive) | 1.42 (inactive) | -0.0201 (inactive) | 0.305 | 0.653 (inactive) | -1.28 (inactive) | -0.431 |
| C=C(/C(=C/C[C@@H](OC(=O)c1ccncc1)c1ccc(CO)o1)c1cnc2ccccc2c1)C(C)C | 0.767 (inactive) | 0.0248 | 4.66 (inactive) | 0.231 (inactive) | 0.633 (inactive) | -0.0835 (inactive) | -0.191 | 0.588 (inactive) | -0.649 (inactive) | -1.08 |
| CCCC[C@@H]1C[C@H]1[C@@H](NC(=O)c1cccs1)c1ccc(Cl)cc1 | -1.06 (inactive) | -0.124 | 0.492 (inactive) | -0.696 (inactive) | 1.13 (inactive) | -1.93 (inactive) | 1.38 | -3.93 (inactive) | -6.76 (inactive) | -2.26 |

From PubChem BioAssay
